High-throughput results (PubChem BioAssay)
An excerpt weighted towards active compounds, which were near 3.4% of everything screened.
MEKK3 PB1 HTS: raises or lowers MEK5 binding to the human MEKK3 PB1 domain; Q99759; binding response (% of control), % at 10 µM; AID 1529; bead-based flow cytometry, Alexa488-MEK5 binding to MEKK3; actives lie on both sides; 0 = blocked by unlabeled MEK5, 100 = vehicle; 290,000 compounds, 1.4% hits;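 active = binding response more than 3 SD above or below the average of its plate-row segment, actives on both sides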;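 also: Alexa488 bead fluorescence after subtracting the streptavidin-only scavenger bead signal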
Target sequence (Q99759 whole entry, looked up, the tested form may be a part): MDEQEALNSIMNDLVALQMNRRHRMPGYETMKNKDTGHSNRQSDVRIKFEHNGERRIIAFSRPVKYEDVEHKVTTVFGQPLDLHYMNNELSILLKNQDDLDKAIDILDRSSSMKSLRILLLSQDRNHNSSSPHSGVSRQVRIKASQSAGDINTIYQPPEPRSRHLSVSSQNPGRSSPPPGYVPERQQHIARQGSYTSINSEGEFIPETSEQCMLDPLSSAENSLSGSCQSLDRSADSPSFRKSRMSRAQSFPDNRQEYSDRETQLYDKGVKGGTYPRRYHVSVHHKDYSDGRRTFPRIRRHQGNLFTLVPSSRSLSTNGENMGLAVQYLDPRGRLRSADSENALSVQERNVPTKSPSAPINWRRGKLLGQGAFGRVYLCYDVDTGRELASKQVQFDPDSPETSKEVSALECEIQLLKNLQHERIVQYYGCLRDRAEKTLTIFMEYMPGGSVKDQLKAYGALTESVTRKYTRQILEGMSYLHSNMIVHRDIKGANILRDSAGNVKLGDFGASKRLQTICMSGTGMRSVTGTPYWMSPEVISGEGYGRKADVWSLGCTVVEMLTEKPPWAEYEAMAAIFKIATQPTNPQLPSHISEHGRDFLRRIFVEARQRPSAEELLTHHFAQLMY
ANO1 activ: mouse TMEM16A channel activation, primary screen. Q8BHY3. HEK293 TMEM16A/YFP-H148Q/I152L, iodide quench fluorescence; hits give low values. B-score at 10 µM. 340,000 compounds, 0.3% hits. AID 623877;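 active = fluorescence-ratio B-score plate-corrected deviation score at least 3 library SD below zero, with starting fluorescence score within 5 deviations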;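 also: channel opened by trigger with iodide after compound preincubation; score built on the fluorescence ratio of max minus min over baseline; more negative score means more quench and so TMEM16A activation or potentiation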
MEKK2wt PB1 HTS: raises or lowers MEK5 binding to wildtype human MEKK2 PB1 domain; Q9Y2U5; bead flow cytometry, Alexa488-MEK5 binding to MEKK2 WT; actives lie on both sides; binding response (% of control), % at 10 µM; 290,000 compounds, 1.1% hits; AID 1531; in the data active = binding response below about 67% or above about 130%
ANO1 block: inhibitors of mouse TMEM16A calcium-activated chloride channel. HEK293 TMEM16A/YFP iodide influx fluorescence, ionomycin. 310,000 compounds, 1.2% hits. AID 588511. Q8BHY3. normalized B-score (activity score, 25-100; higher = stronger inhibition) at 10 µM;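 active = ratio plate-corrected score three or more library SD toward inhibition, starting fluorescence score within five deviations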;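 also: score derived from kinetic fluorescence span divided by baseline fluorescence per well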
MEKK2mut PB1 HTS: signal of MEK5 binding to mutant human MEKK2 PB1 domain; bead flow cytometry, Alexa488-MEK5 binding to MEKK2 mutant; percent response, % at 10 µM; 290,000 compounds, 0.35% hits; in the data active = percent response above about 24%, passing the limit was not always enough
NTR1 agonist: NTR1 (human) agonism; 330,000 compounds, 0.17% hits; P30989; AID 493036; NTR1-U2OS beta-arrestin-GFP spot imaging, agonist mode; activation, % at 20 µM;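 active = activation at or above 40% of the spot to cytoplasm intensity ratio, with at least 20 cells analyzed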
Numbers stand for hits; . = inactive; / = not tested or not shown; [ ] = remark or other dose.

SMILES	MEKK3 PB1 HTS	ANO1 activ	MEKK2wt PB1 HTS	ANO1 block	MEKK2mut PB1 HTS	NTR1 agonist
COc1ccc(CN2C(=O)[C@@H]3Cc4c([nH]c5ccccc45)C(C)(C)N3C2=O)cc1	.	.	.	.	.	.
O=C(c1nc2ccc(Cl)cn2c1CN1CCC[C@H]1CO)N1CCCCCCC1	.	.	.	.	.	.
CCC(C)Sc1ccc([C@H]2N[C@@](CC(C)C)(C(=O)OC)[C@H]3C(=O)N(CC)C(=O)[C@@H]23)cc1 (some centres undefined)	/	-8.4	/	.	/	.
O=C(NC1CCCCC1)C(c1c(F)cccc1Cl)N(C(=O)c1csnn1)C1CC1 (centres undefined)	.	.	.	.	.	.
CC(=O)Oc1cc2c3c(c1)/C(=C1/SC(=S)NC1=O)C(=O)N3C(C)(C)C=C2C	.	.	.	100	.	.
COc1ccc(C(=O)CCC(=O)N2CCN(c3cc(C)ccc3C)CC2)cc1	.	-5.8	.	.	.	.
CCOC(=O)Cn1nc(C)c2c1CCCC2=O	.	.	.	.	.	.
CCCCCC(=O)Nc1cccc(C2=NOC3(C2)C[C@H](C(N)=O)N(C(=O)c2ccccc2)C3)c1 (some centres undefined)	.	.	.	.	.	.
O=S(=O)(c1cccc(Cl)c1)N1CCN(S(=O)(=O)c2ccc3c(c2)OCCO3)CC1	/	.	/	/	/	.
CC1CC(C)CN(CCCNC(=O)c2ccc3c(c2)N(Cc2ccccc2)C(=O)c2ccccc2S3=O)C1 (centres undefined)	.	.	145	.	.	.
CCn1nc(C)cc1-c1nnc(SCC(=O)Nc2ccccc2)n1CCCOC	.	.	.	.	.	.
Cc1ccc(Cn2c(C3CCCN3c3nc(-c4ccc(F)cc4)cs3)nc3cc(C(F)(F)F)ccc32)cc1 (centres undefined)	.	-9.46	.	.	.	.
Cc1cc2c(cc1C)CSC(c1ccc3ccccc3c1O)SC2	.	.	.	.	.	.
CCOC(=O)CSc1cc(CS(C)(=O)=O)nc(-c2ccccn2)n1	.	-6.6	.	.	.	.
Cc1[nH]n(C(N)=S)c(=O)c1N=Nc1cccc([N+](=O)[O-])c1C	.	.	.	25	.	.
COc1ccc(CC(=O)NCCC(C)C)cc1S(=O)(=O)N1CCOCC1	.	.	.	.	.	.
O=S(=O)(c1ccc(Cl)s1)N1CCN(C/C=C/c2ccccc2)CC1	.	-7	.	.	.	.
Cc1ccc(/C=C2/SC(=S)N(C3CCCCC3)C2=O)o1	.	.	56[inhibitor]	.	.	.
Cc1cc(=O)c2ccc(C(F)(F)F)cc2[nH]1	.	.	.	.	.	.
CCOC(=O)c1c(C)[nH]c(O)c1C=Nc1ccc(Cl)cc1	.	.	.	.	.	.
CCn1nc(C)cc1-c1nnc(Sc2ncc([N+](=O)[O-])s2)n1C	.	-9.8	.	.	.	.
C=C(C)CN(CC)C(=O)CCc1nnc(CCCc2ccccc2)o1	.	.	.	.	.	.
Cc1ccc(C(C)C)c(OCc2nn(CC(=O)c3ccc(OC(F)F)cc3)c3[n+]2CCCCC3)c1	.	.	217	.	.	.
COc1ccc(S(=O)(=O)N2CCCC(C(=O)N3CCCC3)C2)cc1OC (centres undefined)	/	.	/	.	/	.
COc1ccc(C2=CC(=O)C[C@H](c3ccc(F)cc3)C2)cc1F	/	-6.6	/	/	/	.
SMILES	MEKK3 PB1 HTS	ANO1 activ	MEKK2wt PB1 HTS	ANO1 block	MEKK2mut PB1 HTS	NTR1 agonist
NC(=O)NC(=O)CN1c2cccc3cccc(c23)S1(=O)=O	.	-6.92	.	.	.	.
COc1ccc(CCNC(=O)CC2SC(=NCCc3ccccc3)NC2=O)cc1OC (centres undefined)	.	.	.	.	.	.
OCCNc1nc(-c2ccccc2)nc2ccccc12	.	.	.	.	.	.
CC(C)(C)OC(=O)N1CCC[C@H]1C(=O)OCC(=O)Nc1cc(S(C)(=O)=O)ccc1Cl	/	.	/	/	/	.
COc1ccc(S(=O)(=O)Nc2ccc(CC#N)cc2)cc1	.	.	.	.	.	.
Cc1ccc(CSc2nnc(SCC(=O)N/N=C/c3c(C)nn(-c4ccccc4)c3C)s2)cc1	.	.	.	25	.	.
O=C(CSc1nncn1-c1ccccc1)Nc1cc(Cl)cc(Cl)c1	.	.	.	25	.	.
CN(C)c1ncc(S(=O)(=O)c2ccccc2)c(=O)[nH]1	.	.	.	.	.	.
Cc1cc(C)n2nc(-c3ccccc3)cc2n1	.	.	.	.	.	.
O=C(CN1CCN(c2ccc(O)cc2)CC1)Nc1cc([N+](=O)[O-])ccc1Cl	.	.	15	.	.	.
O=C(COC(=O)C1CCCN1C(=O)c1cccs1)c1ccccc1 (centres undefined)	.	-14	.	.	.	.
Cc1cc(C)cc(NC(=O)c2ccc(CN3CCc4ccccc4C3)cc2)c1	.	.	.	.	.	.
Cc1cc(C)cc(OCC(=O)N2N=C(C(F)(F)F)CC2(O)C(C)(C)C)c1 (centres undefined)	.	.	.	100	.	.
CCCn1nc2cc(C(=O)NCCc3ccc(C)cc3)ccc2c1OCC	.	.	.	.	.	.
O=C(N/N=C/C=C\c1ccco1)c1ccccn1	.	.	.	.	.	.
O=C(O)CNC(=S)N(Cc1ccccc1)Cc1ccccc1F	.	.	.	.	.	.
CN(C)S(=O)(=O)c1ccc(N2CCCC2)c(C(=O)OCC(=O)N2CCN(c3ccccc3)CC2)c1	/	.	/	.	/	.
Cn1cc(C(=O)c2cccc(Cl)c2)cc1C#N	.	.	.	.	.	.
CC(C)(C)OC(=O)N[C@@H](C(=O)OC(C)(C)C)c1ccc(C(F)(F)F)cc1	/	.	/	/	/	.
CC(=O)c1ccc(NC(=O)CN2c3cccc4cccc(c34)S2(=O)=O)cc1	/	-4.67	/	/	/	.
CCN(CC)S(=O)(=O)c1ccc(N2CCN(C)CC2)c(NC(=O)Nc2ccc(C)cc2)c1	.	.	146	.	.	.
CN(C)c1ccc(/C=C/C(=O)c2cc(Cl)ccc2O)cc1	.	.	-1.0	.	.	/
Cc1c(Cl)ccc(S(=O)(=O)Nc2cccnc2)c1Cl	.	.	.	.	.	.
CS(=O)(=O)N1CCc2cc(S(=O)(=O)Nc3ccc4oc5c(c4c3)CCCC5)ccc21	.	.	.	25	.	.
CC(C)Cn1c(=O)c2c(nc3n2CCCN3CCc2ccccc2)n(C)c1=O	.	.	.	25	.	.
